Several values for one entry are separate records, joined by “and”; a condition that tells them apart may be missing. Equal values may be shown once. Results filed as inconclusive are left out. A number with no mark means an inactive call. Activity calls are given as the source filed them. The call rests on the fitted dose curve; in most records, active means well fitted curve in the direction sought with a large enough effect; inconclusive means small, poorly fitted or top-dose-only effect, or another doubt; inactive means no such curve, though single readings can be large; an effect the other way counts as inactive or inconclusive.

Assay [1] deals with Cellular tumor antigen p53 (Homo sapiens) (UniProt P04637). As to the kind of experiment: Primary qHTS for small molecule compounds that upregulate eGFP-tagged delta133p53alpha (in N-terminal) cells. (AID 2060322). Further: nearly all actives have a fitted effect of over 75% in size. Further: potency means the concentration at half of the fitted maximal effect.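 On activation: 0% = DMSO vehicle and 100% = reference activator.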 Particulars: NCI-H358 eGFP-delta133p53alpha fluorescence, 24 h; activation: active compounds read high. Summed up: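 NCI-H358 cells pre-induced 24 h with 10 ng/ml doxycycline to express N-terminal eGFP-delta133p53alpha, then dosed 24 h at 37C without doxycycline; fixed, Hoechst-stained, GFP intensity by laser scanning cytometry, normalized to DMSO (0%) and 57.5 uM 5-azacytidine (100%).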
Cellular tumor antigen p53 (Homo sapiens), sequence (P04637 whole entry, looked up): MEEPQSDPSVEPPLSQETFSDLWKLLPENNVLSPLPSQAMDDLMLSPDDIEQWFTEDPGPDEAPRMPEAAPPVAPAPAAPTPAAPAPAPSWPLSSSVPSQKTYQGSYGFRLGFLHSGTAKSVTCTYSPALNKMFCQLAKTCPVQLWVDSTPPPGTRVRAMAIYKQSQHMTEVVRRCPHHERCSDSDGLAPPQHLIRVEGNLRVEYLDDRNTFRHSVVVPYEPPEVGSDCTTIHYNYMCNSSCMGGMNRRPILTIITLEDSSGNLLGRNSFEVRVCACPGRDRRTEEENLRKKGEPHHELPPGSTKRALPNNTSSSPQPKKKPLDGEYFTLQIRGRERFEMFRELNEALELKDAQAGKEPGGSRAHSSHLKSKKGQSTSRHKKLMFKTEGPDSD

The target of assay [2] is Aldehyde dehydrogenase, mitochondrial (Homo sapiens) (UniProt P05091). Nature of the assay: qHTS for Inhibitors of the Aldehyde Dehydrogenase Family (ALDH2) Primary screen (AID 2061308).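 Further: plate controls were vehicle for no effect and reference inhibitor for full effect; nearly all actives have a fitted effect of over 55% in size.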 Particulars: ALDH2 enzyme inhibition qHTS, 1536-well; series mostly up to 56 µM. In general terms: Quantitative high-throughput screening tests each substance at several concentrations.
Assay [3] deals with Retinaldehyde dehydrogenase 3 (Homo sapiens) (UniProt P47895). As to the kind of experiment: qHTS for Inhibitors of the Aldehyde Dehydrogenase Family (ALDH1A3) Validation screen (AID 2061312). Further: on the % scale 0 is the no-effect control and ±100 the full control effect; nearly all actives have a fitted effect of over 45% in size. Particulars: ALDH1A3 enzyme inhibition qHTS validation, fluorescence; series mostly up to 42.4 µM.
For assay [4] the target is unchanged. As to the kind of experiment: qHTS for Inhibitors of the Aldehyde Dehydrogenase Family (ALDH1A3) Primary screen (AID 2061315).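 Further: plate controls were DMSO vehicle for no effect and reference inhibitor for full effect.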 The settings on record: ALDH inhibition qHTS; series mostly up to 56 µM.

As for `Cc1c(Cl)cccc1S(=O)(=O)Nc1nc(CC(=O)N2CCN(C)CC2)cs1`, the activation in assay [1] is -6.21%. Further, the Potency entry in assay [2], in assay [3] and in assay [4] was “inactive” throughout.

In the case of `Cc1cccc(NC(=O)NC2N=C(c3ccccc3)c3ccccc3N(CC(=O)c3ccccc3C)C2=O)c1` (stereo not drawn), the activation in assay [1] is -13.8%. Moreover, the Potency entry in assay [2], in assay [3] and in assay [4] was “inactive” each time.

`CC[C@H](O)[C@@H](C)[C@H]1O[C@@H]1C[C@H](C)/C=C/C=C(\C)[C@H]1OC(=O)C[C@H](O)CC[C@@](C)(O)[C@@H](OC(C)=O)/C=C/[C@@H]1C`: in assay [1], the Potency was 67.5 nM (active). Moreover, the Potency result in assay [2], in assay [3] and in assay [4] was “inactive” in each case.

For the compound `C[C@H]1CN(CC[C@H](O)C2CCCCC2)CC[C@@]1(C)c1cccc(O)c1`, the activation in assay [1] is -6.21%. The Potency entry in assay [2], in assay [3] and in assay [4] was “inactive” throughout.

`COc1cccc(NCC(F)Cn2c3ccc(Br)cc3c3cc(Br)ccc32)c1` (stereo not drawn): in assay [1], the activation was 8.11%. The Potency result in assay [2], in assay [3] and in assay [4] was “inactive” each time.

On to `CCc1nn(C)c(C(=O)NCc2ccc(Oc3ccc(C)cc3)cc2)c1Cl`, for which the activation in assay [1] is 1.43%. In addition, the Potency entry in assay [2], in assay [3] and in assay [4] was “inactive” in each case.

Regarding `NC(=O)c1ncn2c1CN=C(c1ccccc1Br)c1cc(F)ccc1-2`, the activation in assay [1] is -14.3%. For the same compound, the Potency entry in assay [2], in assay [3] and in assay [4] was “inactive” in each case.

Take `CN=C(NS(=O)(=O)c1ccc(Cl)cc1)N1C[C@H](c2ccccc2)C(c2ccc(Cl)cc2)=N1`: the activation in assay [1] was 1.91%. The Potency entry in assay [2], in assay [3] and in assay [4] was “inactive” in each case.

Take `O=C1CN=C(c2cccc(Br)c2)c2oc3ccccc3c2N1`: the activation in assay [1] is -24.3%. The Potency entry in assay [2], in assay [3] and in assay [4] was “inactive” each time.

`OC1(c2ccc(Cl)cc2)c2ccccc2C2=NCCN21` (stereo not drawn): the activation in assay [1] was 6.21%. In addition, the Potency result in assay [2], in assay [3] and in assay [4] was “inactive” each time.

For the compound `Cc1c(Cl)c(OCC(=O)N2CCN(C)CC2)nc2sc(C(=O)NC3CC3)c(N)c12`, the activation in assay [1] was 5.25%. For the same compound, the Potency result in assay [2], in assay [3] and in assay [4] was “inactive” throughout.

On to `CCCCCCn1c(=O)c(C(=O)Nc2ccc(C(=O)OCCC)cc2)c(O)c2ccccc21`, for which the activation in assay [1] is 4.3%. Moreover, the activity change, negative = inhibition in assay [2] was 11.3% [at 11.2 µM]; in assay [4] it was 11.2% [at 11.2 µM]. The Potency result in assay [3] was “inactive”.

Take `CN[C@H]1[C@H](O)[C@H](O[C@@H]2[C@@H](O)[C@H](O[C@H]3O[C@H]([C@H](C)O)[C@@H](O)[C@H](O)[C@H]3N)[C@@H](N)C[C@H]2N)OC[C@@]1(C)O`: in assay [1], the activation is -4.3%. Besides, the Potency result in assay [2], in assay [3] and in assay [4] was “inactive” in each case.

In the case of `CC1(C)C(=O)N(c2ccc(C#N)c(C(F)(F)F)c2)C(=O)N1CCCCO`, in assay [1], the activation was -17.7%. For the same compound, the Potency result in assay [2], in assay [3] and in assay [4] was “inactive” each time.

Regarding `CC(N)Cc1c[nH]c2ccccc12` (stereo not drawn), the activation in assay [1] is 12.4%. The Potency result in assay [2], in assay [3] and in assay [4] was “inactive” throughout.

As to `CN1C(=O)CN=C(c2ccccc2Cl)c2cc(Cl)ccc21`, in assay [1], the activation is -10%. Moreover, the Potency entry in assay [2], in assay [3] and in assay [4] was “inactive” in each case.

Take `COc1ccc2[nH]c(-c3ccccc3)c(CCN(C)C)c2c1`: the activation in assay [1] was -11%. Moreover, the Potency entry in assay [2], in assay [3] and in assay [4] was “inactive” each time.

Consider `CN(C)CCc1c[nH]c2ccc(CN3CCN(C)S3(=O)=O)cc12`, for which the activation in assay [1] is -4.3%. Also, the Potency entry in assay [2], in assay [3] and in assay [4] was “inactive” each time.

`O=C(N1CCCCC1Cc1ccccc1)n1cc(-c2ccc(-c3ccccc3)cc2)nn1` (stereo not drawn): in assay [1], the activation is 1.43%. The Potency entry in assay [2], in assay [3] and in assay [4] was “inactive” in each case.

As to `Cc1ccc(-n2nccn2)c(C(=O)N2CCN(c3nc4cc(Cl)ccc4o3)CCC2C)c1` (stereo not drawn), in assay [1], the activation was -12.4%. Further, the Potency entry in assay [2], in assay [3] and in assay [4] was “inactive” in each case.

For `CCOC(=O)c1cncn1C(C)c1ccccc1` (stereo not drawn), the activation in assay [1] was 10% and 2.86%. Also, the Potency result in assay [2], in assay [3] and in assay [4] was “inactive” throughout.

On to `COc1cc(CCNCc2ccccc2O)c(OC)cc1C#N`, for which, in assay [1], the activation was -6.21%. The Potency entry in assay [2], in assay [3] and in assay [4] was “inactive” in each case.

Regarding `CC(=O)NCCCOc1ccc(C(=O)N2CCC(N3C(=O)CCc4ccccc43)CC2)cc1`, in assay [1], the activation is -10.5%. Moreover, the Potency result in assay [2], in assay [3] and in assay [4] was “inactive” throughout.

Regarding `O=C(NCCN1CCC2(CC1)C(=O)NCN2c1cccc(F)c1)c1ccc(F)c(F)c1`, the activation in assay [1] was 18.1%. Further, the Potency result in assay [2], in assay [3] and in assay [4] was “inactive” throughout.

Turning to `c1ccc(C2(c3ccccc3)OC[C@@H]([C@H]3CCCCN3)O2)cc1`, the activation in assay [1] was 2.86%. For the same compound, the Potency entry in assay [2], in assay [3] and in assay [4] was “inactive” throughout.

Regarding `N#Cc1ccc([C@H]2CCCC[C@H]2O)cc1C(F)(F)F`, in assay [1], the activation was 11%. Moreover, the Potency entry in assay [2], in assay [3] and in assay [4] was “inactive” throughout.

As for `CNC(=O)N1N=C(c2ccc(N)cc2)c2cc3c(cc2CC1C)OCO3` (stereo not drawn), the activation in assay [1] was 34.7%. Also, the Potency entry in assay [2], in assay [3] and in assay [4] was “inactive” each time.
